Hits are enriched below; roughly 0.41% of the tested compounds scored in any of these assays.
TRPML1 inh: blocks the human TRPML1 channel; Q9GZU1; TRPML1-inducible cells, Ca2+ dye fluorescence, FDSS; active compounds read low; inhibition of EC80 agonist-evoked calcium signal; activity change, negative = inhibition, % (concentration not given with the values); 390,000 tested, 0.02% active; AID 624415; in the data active means activity change below about -50%; inconclusive means between about -30% and that limit;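 further: stimulus is agonist 54-4 at its EC80 concentration; on the % scale 0 is the no-effect control and ±100 the full control effect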
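Tet-induced TRPML1-DL cells loaded with Ca8 no-wash calcium dye were read kinetically on FDSS. Compound addition was followed by EC80 agonist 54-4 (4 uM final); inhibition was read over 110 s.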
TRPV1 agonist: human TRPV1 agonism. Q8NER1. TRPV1-expressing cells, Fluo-8 calcium influx, agonist mode. activation, % at 8.33 µM. 320,000 tested, 0.19% active. AID 540275; in the data active means activation above about 80%; inconclusive means between about 30% and that limit; further: 0% is about no effect
Target sequence (Q8NER1 whole entry, looked up): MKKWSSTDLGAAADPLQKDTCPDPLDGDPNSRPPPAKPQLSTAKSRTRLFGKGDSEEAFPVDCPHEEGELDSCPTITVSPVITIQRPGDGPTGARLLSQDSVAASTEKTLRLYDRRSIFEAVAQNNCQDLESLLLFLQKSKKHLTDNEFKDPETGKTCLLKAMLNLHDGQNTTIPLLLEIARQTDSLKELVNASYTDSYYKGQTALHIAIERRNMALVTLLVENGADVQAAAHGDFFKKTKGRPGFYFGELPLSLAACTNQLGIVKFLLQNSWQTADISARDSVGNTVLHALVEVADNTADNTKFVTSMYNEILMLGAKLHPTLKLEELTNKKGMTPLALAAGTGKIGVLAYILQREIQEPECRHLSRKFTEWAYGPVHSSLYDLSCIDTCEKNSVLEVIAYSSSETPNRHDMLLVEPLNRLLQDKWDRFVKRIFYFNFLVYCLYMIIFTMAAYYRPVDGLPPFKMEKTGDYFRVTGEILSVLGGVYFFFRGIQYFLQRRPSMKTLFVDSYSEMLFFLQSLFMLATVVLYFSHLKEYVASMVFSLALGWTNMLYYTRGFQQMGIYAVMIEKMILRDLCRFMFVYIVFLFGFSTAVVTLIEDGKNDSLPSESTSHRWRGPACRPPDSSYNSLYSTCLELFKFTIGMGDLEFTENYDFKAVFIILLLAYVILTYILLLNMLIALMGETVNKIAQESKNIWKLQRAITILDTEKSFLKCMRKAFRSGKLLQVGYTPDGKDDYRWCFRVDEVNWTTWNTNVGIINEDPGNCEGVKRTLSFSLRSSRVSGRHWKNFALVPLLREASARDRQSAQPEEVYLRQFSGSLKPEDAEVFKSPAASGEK
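Fluo-8 calcium influx in TRPV1-expressing cells, kinetic read (ex 480/em 520 nm). Compound added and read 3 min for agonist activity, followed by capsaicin at EC20 final and 2 min further read for enhancement.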
LDHA inh: inhibitors of human lactate dehydrogenase A; activity change, % (values are at about 110 or 230 µM); purified LDHA, NADH/diaphorase-resazurin fluorescence; active compounds read low; P00338; 480,000 tested, 0.15% active; in the data active means activity change below about -30%; inconclusive means mostly about -25% to -30%;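 further: plate controls were DMSO wells for no effect and wells without enzyme for full effect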
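Human LDH5 at 2 nM final in Tris HCl pH 7.4 with 0.06 mM NADH and 0.2 mM pyruvate, reacted 5 minutes at room temperature. Remaining NADH coupled via diaphorase/resazurin; resorufin fluorescence read at 0 and 20 minutes, normalized to enzyme-free and DMSO wells.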
TRPV1 PAM: human TRPV1 potentiation | Q8NER1 | TRPV1-expressing cells, Fluo-8 calcium influx, capsaicin EC20 potentiation | potentiation, % at 8.33 µM | 320,000 tested, 0.02% active | AID 540277; in the data active means potentiation above about 80%; inconclusive means between about 30% and that limit; further: 0% is about no effect
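Fluo-8 calcium influx in TRPV1-expressing cells, kinetic read (ex 480/em 520 nm). Compound added and read 3 min for agonist activity, followed by capsaicin at EC20 final and 2 min further read for enhancement.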
TRPML1 agonist: agonists of human TRPML1 channel; Q9GZU1; TRPML1-expressing cells, Ca2+ dye fluorescence, FDSS; activation, % (concentration not given with the values); 410,000 tested, 0.12% active; in the data active means activation above about 50%; inconclusive means mostly about 30% to 49%; further: 0% is about no effect
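Agonist activity was taken from a 110 s kinetic Ca2+ dye read on the FDSS after pinning compounds onto TRPML1-DL cells. The cells were seeded at 1,500/well with Tet inducer, incubated about 16 h, then dye-loaded at room temperature.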
An asterisk follows results filed as active; ! = not active in a repeat.

`COc1ccc(OC)c(-c2c3cc(O)c(=O)cc-3oc3cc(O)c(O)cc23)c1` gave TRPML1 inh 1, TRPV1 agonist 14, LDHA inh 1, TRPV1 PAM -7 and TRPML1 agonist 147*.
For COc1cc(C)cc2oc(=O)c(CC(=O)NCCCO)c(C)c12 the results were LDHA inh 12.
`O=C(CCc1nc(Cc2ccccc2)no1)N1CCSCC1` gave LDHA inh -1.
Screening CCc1nc(NC(CC)CO)c(C#N)c2c1CCCC2 (stereo not drawn) returned LDHA inh -34*.
CCCC(CCC)c1nc2ccncc2[nH]1 was read as TRPML1 inh 6, TRPV1 agonist -5, LDHA inh -18, TRPV1 PAM inconclusive and TRPML1 agonist -1.
For N#Cc1cc(C(=O)c2cc(F)ccc2O)cn(-c2nccs2)c1=O the results were TRPML1 inh -14, TRPV1 agonist inconclusive, LDHA inh -1, TRPV1 PAM -17 and TRPML1 agonist 124*.
Screening CCN1CCN(CC(=O)Nc2cc(C)on2)CC1 returned TRPML1 inh 1, TRPV1 agonist 4, LDHA inh -25, TRPV1 PAM -7 and TRPML1 agonist 1.
`CCc1cc(CC)n(-c2nc3c(c(=O)[nH]c(=O)n3C)n2Cc2ccccc2C)n1` gave LDHA inh -12.
O=C(O)CCc1ccc(F)c(F)c1 was read as LDHA inh 0.
Screening Cc1ccc(NC(=O)c2ccc3c(c2)OCO3)cc1Cl returned TRPML1 inh -6, TRPV1 agonist 83*, LDHA inh -9, TRPV1 PAM -11 and TRPML1 agonist -1.
`O=C(Nc1ccc(F)cc1)C1CCN(c2ncnc3c2sc2ncccc23)CC1` gave LDHA inh -5.
O=S(=O)(Nc1cc(C(F)(F)F)ccc1N1CCOCC1)c1ccccc1 was read as TRPML1 inh 10, TRPV1 agonist 11, LDHA inh 1, TRPV1 PAM 1 and TRPML1 agonist 0.
Cc1cc2c(NC(=O)Nc3ccc(C(F)(F)F)cc3)cccc2nn1 was read as TRPML1 inh 19, TRPV1 agonist 82*, LDHA inh 28, TRPV1 PAM -3 and TRPML1 agonist 0.
For COc1ccc(C(=O)N(C)C2CCCN(Cc3ccccc3F)C2)cc1OC (stereo not drawn) the results were TRPML1 inh 4, TRPV1 agonist -3, LDHA inh -2, TRPV1 PAM 82* and TRPML1 agonist -1.
CCc1ccc(Nc2nnc(SC3CCOC3=O)s2)cc1 (stereo not drawn) was read as TRPML1 inh 15, TRPV1 agonist 82*, LDHA inh -5, TRPV1 PAM 2 and TRPML1 agonist 0.
`Cc1[nH]n(-c2ccc(F)cc2)c(=O)c1CCC(=O)Nc1ccc(C#N)cc1` gave LDHA inh -30*.
For CCCCn1c(=O)[nH]c2nc3cc(N)ccc3nc2c1=O the results were TRPML1 inh -21, TRPV1 agonist inconclusive, LDHA inh 33, TRPV1 PAM -32 and TRPML1 agonist 74*.
Screening N#Cc1c(SCC(=O)NCCc2ccccc2)nc(N2CCOCC2)c2c1CCCC2 returned LDHA inh -31*.
Screening COc1ccc(CC(=O)Nc2cccc3ccccc23)cc1OC returned TRPML1 inh 3, TRPV1 agonist 89*, LDHA inh 1, TRPV1 PAM -7 and TRPML1 agonist -1.
CC(=O)c1cccc(NC(=O)c2ccc(OC3CSC3)cc2)c1 was read as TRPML1 inh -3, TRPV1 agonist 113*, LDHA inh -2, TRPV1 PAM -6 and TRPML1 agonist -1.
CCNc1c2c3c(cccc3n(C)c1=O)C(=O)c1ccccc1-2 was read as TRPML1 inh -29, TRPV1 agonist 86*, LDHA inh -6, TRPV1 PAM -9 and TRPML1 agonist 67*.
Screening Cc1cc(NC(=O)CSc2nnc3c(C)cc4c(C)ccc(C)c4n23)no1 returned TRPML1 inh -5, TRPV1 agonist -1, LDHA inh -3, TRPV1 PAM 19 and TRPML1 agonist 1.
O=C1ON=C(c2ccccc2)/C1=C/c1ccco1 was read as TRPML1 inh -1, TRPV1 agonist 2, LDHA inh 3, TRPV1 PAM -4 and TRPML1 agonist 1.
For CCN(CC)c1ccc(/C=C(/C#N)c2nc3ccc(C)cc3[nH]2)c(OC(C)C)c1 the results were TRPML1 inh -16, TRPV1 agonist 85*, LDHA inh 8, TRPV1 PAM -7 and TRPML1 agonist 0.
For CC(=O)N1CCOc2ccc(S(=O)(=O)N3CC(C)CC(C)C3)cc21 (stereo not drawn) the results were TRPML1 inh -21, TRPV1 agonist 11, LDHA inh 0, TRPV1 PAM -8 and TRPML1 agonist 0.
`CCOc1ccccc1-c1c2cc(O)c(=O)cc-2oc2cc(O)c(O)cc12` gave TRPML1 inh -8, TRPV1 agonist inconclusive, LDHA inh -10, TRPV1 PAM -41 and TRPML1 agonist 110*.
Screening COC(=O)c1ccc(CN(C)C(=O)C(C)(C)C)cc1 returned LDHA inh 1.
CC(C)CNC(=O)c1ccccc1N was read as LDHA inh 9.
Screening COc1ccc(NC(=O)CCn2c(=O)c3cccn3c3ccccc32)cc1 returned TRPML1 inh 1, TRPV1 agonist 11, LDHA inh -12, TRPV1 PAM -5 and TRPML1 agonist 0.
COc1ccc(CC(=O)NCc2ccc(-n3cccc3)cc2)cc1OC was read as TRPML1 inh 5, TRPV1 agonist 81*, LDHA inh -4, TRPV1 PAM -24 and TRPML1 agonist -1.
For O=C(Nc1ccc2c(c1)OCCO2)C(=O)c1c[nH]c2ccc(F)cc12 the results were LDHA inh 7.
For O=C(N/N=C/c1ccc([N+](=O)[O-])o1)c1cc2ccccc2o1 the results were TRPML1 inh -19, TRPV1 agonist 12, LDHA inh -70*, TRPV1 PAM 29 and TRPML1 agonist 1.
`CS(=O)(=O)c1ccc(C(=O)Nc2ccc(N3CCCCC3)cc2)c(Cl)c1` gave TRPML1 inh 19, TRPV1 agonist 83*, LDHA inh -10, TRPV1 PAM -5 and TRPML1 agonist 2.
Screening CCN(CC)c1ccc2cc(C(C)=O)c(=O)oc2c1 returned TRPML1 inh 0, TRPV1 agonist inconclusive, LDHA inh -1, TRPV1 PAM -30 and TRPML1 agonist 72*.
Screening O=[N+]([O-])c1ccc(S(=O)(=O)N2CCN(C3CCN(Cc4ccccc4)CC3)CC2)cc1 returned TRPML1 inh -22, TRPV1 agonist 1, LDHA inh -19, TRPV1 PAM -3 and TRPML1 agonist 0.
Fc1ccc(CSc2nnc(-c3c[nH]c4ccccc34)n2C2CC2)c(Cl)c1 was read as LDHA inh -2.
For COc1ccccc1-c1noc(CCCC(=O)Nc2ccccc2)n1 the results were LDHA inh 5.
